Molecules are shown by their SMILES. Compounds without any hit were thinned out: in the full panel of roughly 83,000, 20% have a hit.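 Growth was measured after 48 h exposure to one concentration of compound in 96-well plates. Values under 10 count as active.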 A number with no mark means an inactive call. Activity calls are given as the source filed them.

The assay concerns MCF7 breast. Description: NCI-60 one-dose screen, 48 h (100 = growth as untreated, 0 = no growth, -100 = all killed). The following applies: 10 µM unless noted. Here is the method: Growth inhibition of the MCF7 human tumor cell line is measured as a screen for anti-cancer activity. Cells are grown in 96 well plates and exposed to the test compound for 48 hours. Compounds are tested at a single concentration, which is 10^-5 M for most compounds. The reported endpoint is percent growth (GI% or GIPRCNT), where numbers from 0 - 100% represent growth inhibition, and numbers from -100% - 0 represent cell death. For example, a value of 40 represents 60% growth inhibition. A value of 0 means no net growth occurred over the course of the experiment. A value of -40 indicates 40% of cells at the beginning of the experiment died by the end of the experiment. A value of -100 means all cells are dead at the end of the experiment.
NCI-60 Human Tumor Cell Lines Screen was performed using the standard one-dose NCI protocol, which is described in more detail at https://dtp.cancer.gov/discovery_development/nci-60/default.htm.
Compounds with GIPRCNT values below 10 were considered active. Activity score was based on GIPRCNT using the following formula: […]
Score is 0 for GIPRCNT values of 100 or above, 50 for GIPRCNT values of 0, and 100 for GIPRCNT values of -100.
Consider `CC1(C)CC[C@]2(C(=O)N3CCCN(CC#N)CC3)CC[C@]3(C)C(=CC[C@@H]4[C@@]5(C)CC[C@H](O)C(C)(C)[C@@H]5CC[C@]43C)[C@H]2C1`, for which the growth is 5.68% (active).

Consider `COc1ccc(-c2nnc(SCc3ccc(O)c4ncccc34)n2-c2ccccc2)cc1`, for which the growth was 5.08% (active).

In the case of `O=C(NNc1nc2cc(F)cc(F)c2n2cccc12)c1ccncn1`, the growth was 4.99% (active).

On to `CS(=O)(=O)c1ccc(-c2nn(-c3ccccc3)cc2/C=N/NC(=O)c2ccncc2)cc1`, for which the growth was 93.8%.

Regarding `CCNC(=O)Oc1ccc(/C(=C(/C)c2ccc(Cl)cc2)c2ccc(OCCN3CCCC3)cc2)cc1`, the growth was 25.3%.

Regarding `O=C1/C(=C/c2ccc([N+](=O)[O-])cc2)SC(=Nc2ccccc2)N1Nc1ccccc1`, the growth was 44.1%.

For the compound `CNC(=O)c1cc(N2CCc3cc(NC(=O)Nc4ccc(Cl)c(Cl)c4)ccc32)ccn1`, the growth was 63.3%.

Turning to `O=S(=O)(Nc1ccc(-c2nc(-c3cccc(O)c3)c(-c3ccnc(Br)c3)[nH]2)cc1)c1ccccc1`, the growth was 7.26% (active).

For `Nc1nc(-c2cccc([N+](=O)[O-])c2)c(N=Nc2ccccc2[N+](=O)[O-])s1`, the growth was 82.2%.

For the compound `Clc1ccc(-c2csc(N/N=C/c3nc4ccccc4n3C3CC3)n2)cc1`, the growth was 94.2%.

On to `COc1ccc(-c2nn(-c3ccccc3)cc2/C=C/C(=O)c2ccc(NC(=O)CCCCCCC(=O)NO)cc2)cc1`, for which the growth is 94.2%.

Turning to `COc1ccc(NC(=O)Cn2cc(CN3C(=O)c4ccc([N+](=O)[O-])cc4C3=O)nn2)cc1`, the growth was 91.3%.

For the compound `CCN(CC)CCCC(C)NCC(=O)NC(c1ccc2c(c1)OCO2)c1cc(Cl)c2cccnc2c1O` (stereo not given), the growth is 7.35% (active).

Turning to `O=C1c2c(O)cc(O)cc2O[C@@H](c2ccc(O)cc2)[C@@H]1c1c(O)cc(O)c2c(=O)cc(-c3ccc(O)c(O)c3)oc12`, the growth is 99.9%.

Take `COc1cc([C@H]2OC[C@H]3[C@@H]2CO[C@@H]3c2ccc(O)c(OC)c2)ccc1O`: the growth is 96.1%.

With `Cc1ccc(Nc2ncnc3c2c(C)nn3-c2ccc([N+](=O)[O-])cc2)cc1`, the growth is 83%.

As to `O=C1C[C@@H](c2ccccc2)Oc2c(Cc3ccccc3O)c(O)c(Cc3cc(Cc4cc(Cc5ccccc5O)ccc4O)ccc3O)c(O)c21`, the growth is 92.2%.

For `COc1ccc(Cn2cc3c(c2-c2ccccc2)CCCc2cnoc2-3)cc1`, the growth is 22.9%.

For the compound `O=C(COc1cccc2cccnc12)Nc1ccc(C(=O)/C=C/c2ccc(Cl)cc2)cc1`, the growth was 17.1%.

As for `CN1CCN(c2ccc3c(c2)nc(NNC(=O)c2ccncn2)c2cccn23)CC1`, the growth is 17.6%.

For the compound `CS(=O)(=O)c1ccc(-c2nn(-c3ccccc3)cc2/C=C/C(=O)c2ccc(Br)cc2)cc1`, the growth was 50.2%.

For the compound `Cn1cc2c(c1)-c1c(sc3nc(-c4ccc(NC(=O)Nc5cc(C(C)(C)C)on5)cc4)cn13)CC2`, the growth is 15.6%.

As to `Cc1nc(-c2cc3ccccc3c(N3CCN(C)CC3)n2)cs1`, the growth was 92.7%.

Regarding `COCCC[C@H]1O[C@@](O)([C@H](C)[C@@H]2CC(OC)C(O)/C=C(C)/C=C(C)/C=C(\C)C(OC3O[C@@H](C)[C@H](O)C(O)[C@@H]3O)C(C)/C=C(C)/C=C(OC)/C=C(\C)C(=O)O2)C(OC)C(O)[C@]1(C)O[C@H]1C[C@@H](O)[C@H](O[C@H]2C[C@](C)(O)[C@H](O)C(C)O2)C(C)O1` (stereo not given in full), the growth is 22.4%.

Consider `Cc1ccc(S(=O)(=O)N/N=C/c2cn(-c3ccc(F)cc3)nc2-c2ccc(S(C)(=O)=O)cc2)cc1`, for which the growth is 95.7%.

Consider `O=C(NNc1nc2cc(F)c(F)cc2n2cccc12)c1cccnn1`, for which the growth was 7.41% (active).

Take `Clc1ccc(-c2nc3ccc(/C(=N\N=C\c4ccccc4)c4ccccc4)cc3[nH]2)cc1`: the growth was 78.3%.

As for `CCOC(=O)C1=C(C)N=C2Sc3ccccc3N2C1c1ccccc1` (stereo not given), the growth was 106%.

Take `C=CCn1c(SCC(=O)Nc2cccc(C(=O)/C=C/c3ccccc3Cl)c2)nc2ccccc2c1=O`: the growth is 24.4%.

Regarding `C=C(C)[C@@H]1CC[C@]2(C(=O)NCCCN(CCC#N)CCC#N)CC[C@]3(C)[C@H](CC[C@@H]4[C@@]5(C)CCC(=O)C(C)(C)[C@@H]5CC[C@]43C)[C@@H]12`, the growth was 84.9%.

As to `C/C(Cc1ccc(Cl)cc1)=C(/c1ccccc1)c1ccc(OCCN)cc1`, the growth was 99.9%.

Take `O=c1oc2ccc(-c3ccc(F)cc3F)cc2c(=O)n1-c1ccc(F)c(F)c1`: the growth is 2.02% (active).

With `Oc1ccc(CSc2nnc(-c3cnccn3)n2-c2ccccc2)c2cccnc12`, the growth was 2.85% (active).

`COC[C@@]1(C)CC[C@]2(C)CC[C@]3(C)C(=CC[C@@H]4[C@@]5(C)CCCNC(C)(C)[C@@H]5CC[C@]43C)C2C1` (stereo not given in full): the growth is 23.9%.

In the case of `C#C[C@]1(O)CC[C@H]2[C@@H]3CC=C4c5sc(Nc6cc(Cl)ccn6)nc5CC[C@]4(C)[C@H]3CC[C@@]21C`, the growth was -64% (active).

In the case of `COc1c([C@@H](CC(C)C)OC(C)=O)ccc2c1C(=O)OCc1cc(C)cc(O)c1O2`, the growth was 18.4%.

`CCNCCCn1c2c(c3cc(OC)c(OC)cc3c1=O)C(=O)c1cc(OC)cnc1-2`: the growth was 8.05% (active).

Consider `Cc1ccc(-c2nnc3sc(C4=Cc5ccccc5OC=C4)nn23)cc1`, for which the growth was 88.9%.

As to `O=C1[C@H]2Cc3c([nH]c4ccccc34)[C@@H](c3ccc(Cl)cc3)N2C(=O)CN1C1CCN(Cc2c(Cl)cccc2Cl)CC1`, the growth is 87%.

In the case of `Fc1ccc(-c2cc3nc(C(Cl)Cl)nc(-c4cccs4)n3n2)cc1`, the growth was 3.99% (active).

The values above are taken from PubChem BioAssay (NCI).
